Screening results (PubChem BioAssay)
Sampled rows, rich in hits. Any-hit rate of the full collection: about 3.5%.
TEAD-YAP inh – TEAD-YAP interaction inhibition, primary screen, TEAD-YAP interaction inhibitor project, luminescence, HEK-TIYL cells. TEAD-Gal4/YAP UAS-luciferase luminescence. inhibition, % at 9.12 µM. 640,000 compounds, 1.4% hits. AID 1259422, 2018; in the data active = inhibition above about 32%
MITF inh – MITF inhibitors, primary screen, biochemical, AlphaScreen, human. inhibition, % at 2.6 µM. 650,000 compounds, 0.91% hits. AlphaScreen MITF homodimerization, bead proximity signal. AID 1259374, 2018. Microphthalmia-associated transcription factor (Homo sapiens), O75030; in the data active = inhibition above about 50%
GPR151 activ – activators of human GPR151, primary screen, cell-based, PathHunter beta-arrestin, luminescence | PathHunter beta-arrestin GPR151 cells | 650,000 compounds, 1% hits | AID 1508602, 2020 | activation, % at 11.2 µM | G-protein coupled receptor 151 (Homo sapiens), Q8TDV0; in the data active = activation above about 4.9%
FBW7 act – FBW7 E3 ligase activators, primary screen, biochemical, AlphaScreen, human; F-box/WD repeat-containing protein 7 (Homo sapiens), Q969H0; AlphaScreen FBW7–phospho-cyclin E peptide binding, activator screen; normalized activity (activation), % at 26.1 µM; 650,000 compounds, 0.13% hits; in the data active = normalized activity above about 1.9%;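 also: purified mutant Fbw7 with reduced substrate affinity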
A number is an active result; 0 = inactive.

SMILES | TEAD-YAP inh | MITF inh | GPR151 activ | FBW7 act
CCCCOc1ccc(NC(=O)C2CC(=O)N(c3ccc(CC)cc3)C2)cc1 (centres undefined) | 0 | 0 | 0 | 0
NC(=O)c1ccccc1Nc1cc(Nc2ccc(-n3cnc(N4CCOCC4)n3)cc2)ncc1C(F)F | 42 | 0 | 0 | 0
COc1ccc(Nc2ncnc3sc4c(c23)CCC4)cc1O | 37 | 0 | 0 | 0
Cc1ccc2c(Cl)c(C(=O)Nc3ncccn3)sc2c1 | 50.6 | 0 | 0 | 0
COc1ccc(C(NC(C)=O)c2ccc3cccnc3c2O)cc1 (centres undefined) | 85.8 | 0 | 0 | 0
COc1ccc(-c2cn3cc(C)ccc3n2)cc1 | 82.0 | 0 | 0 | 0
c1ccc2sc(N3CCN(C4CCCCC4)CC3)nc2c1 | 68.8 | 0 | 0 | 0
O=C(O)C1Nc2c(C(=O)N3CCOCC3)cccc2C2C=CCC12 (centres undefined) | 0 | 58 | 0 | 0
CSc1ccc(CNc2ncc(-c3cccc([N+](=O)[O-])c3)n2C)cc1 | 0 | 0 | 0 | 0
COc1ccccc1CNC(=O)c1cc2c(=O)[nH]c3ccccc3c2n1C | 0 | 0 | 0 | 4.8
CCC(C)c1ccccc1OCCCNCCOC (centres undefined) | 0 | 0 | 0 | 0
Cc1ccc(CNS(=O)(=O)c2ccc3c(c2)oc(=O)n3C)cc1 | 0 | 0 | 0 | 0
Cc1ccc2c(c1)N(C(=O)CCC(=O)NC1CCCCC1C)CC(C)O2 (centres undefined) | 0 | 0 | 0 | 0
COc1ccc(C(CC(=O)O)NC(=O)OC(C)(C)C)cc1 (centres undefined) | 0 | 0 | 0 | 0
N#Cc1ccc(OCC(=O)OCC(=O)NCc2ccco2)cc1 | 0 | 0 | 0 | 0
CCCCNC(=S)NNC(=O)C12CC3CC(CC(C3)C1)C2 | 0 | 0 | 0 | 0
CCc1ccc(/C(C)=N\NC(=O)c2cc([N+](=O)[O-])cc([N+](=O)[O-])c2O)cc1 | 0 | 0 | 0 | 0
O=c1c2cc(O)c(O)cc2oc2cc(O)c(C3OC(CO)C(O)C(O)C3O)c(O)c12 (centres undefined) | 0 | 59 | 0 | 0
CC(C)Cc1ccc(-c2cc(C(=O)N/N=C/c3ccncc3)[nH]n2)cc1 | 45.3 | 0 | 0 | 0
COc1cc(C(=O)COC(=O)Cc2ccsc2)cc(OC)c1OC | 0 | 0 | 0 | 0
CCOC(=O)Nc1nc2ccc(OCC)cc2s1 | 0 | 0 | 0 | 0
CCOC(=O)N1CCN(S(=O)(=O)c2cc(C(=O)Nc3ccc(Oc4ccccc4)cc3)ccc2F)CC1 | 0 | 0 | 0 | 0
O=S(=O)(O)c1cc(I)c(O)c2ncccc12 | 0 | 123 | 0 | 0
CCOC(=O)c1[nH]c2c(c1C)C(=O)CC(c1ccco1)C2 (centres undefined) | 58 | 0 | 0 | 0
Cc1cc(=O)[nH]c(N/N=C/c2cc3c4c(c2O)CCCN4CCC3)n1 | 86.0 | 0 | 0 | 0
SMILES | TEAD-YAP inh | MITF inh | GPR151 activ | FBW7 act
CCOC(=O)C(=O)NN(C(=O)Nc1ccccc1)c1ccccc1 | 0 | 0 | 0 | 0
O=C(NCCO)/C(=C/c1cccc([N+](=O)[O-])c1)NC(=O)c1cccc(Br)c1 | 0 | 0 | 0 | 0
CC(C)N(CCNC(=O)c1cc(Nc2ccnn2C)nc2ccccc12)C(C)C | 0 | 0 | 0 | 0
CCN1CCN(C(c2ccccc2)c2nnnn2C2CCCCC2)CC1 (centres undefined) | 39 | 0 | 0 | 0
CCOC(=O)c1c(C)c(C(=O)NCCc2ccc(OC)c(OC)c2)c(C)n1C | 0 | 0 | 0 | 0
CCN=C1S/C(=C\c2ccc(-c3cccc(C(=O)O)c3)o2)C(=O)N1CC | 33.6 | 0 | 0 | 0
N#Cc1c(Cl)nsc1N/N=C/c1ccccc1 | 41 | 0 | 0 | 0
Cc1ccc(C)c(-n2c(CNC(=O)c3ccc(S(=O)(=O)N4CCCCC4)cc3)nnc2SCC(=O)N2CCc3ccccc32)c1 | 0 | 0 | 0 | 0
COc1ccc(CNC(=O)N2CCC(c3nnc(C(C)C)o3)CC2)cc1OC | 0 | 0 | 0 | 2.5
CS(=O)(=O)C1=NN2C(=N)/C(=C\c3ccc(Br)o3)C(=O)N=C2S1 | 0 | 79 | 0 | 0
CCOc1ccc(/C=C2/NC(=O)N(Cc3ccccc3F)C2=O)cc1OCC | 0 | 0 | 0 | 0
Cc1cc(-c2nc(Nc3ccc(-n4cnc(N5CCOCC5)n4)cc3)ncc2Cl)no1 | 39 | 0 | 0 | 0
C=CCn1c(=NC(=O)c2ccccc2[N+](=O)[O-])sc2cc(NC(C)=O)ccc21 | 49 | 0 | 0 | 0
CC1CCN(C(=O)Cn2c(SCC(=O)N3CCc4ccccc43)nc3ccccc32)CC1 | 0 | 0 | 0 | 0
COCCCNC(=O)c1cccn2c(=O)c3cc4ccccc4cc3nc12 | 36 | 0 | 0 | 0
